SMARCA2 act – SMARCA2 (BRM) function activators, primary screen, cell-based, luminescence, high throughput. MG213 cells, MMTV-luciferase reporter, dexamethasone, overnight. activation, % at 9.1 µM. 370,000 tested, 1% active. AID 652017, 2013; in the data active = activation above about 7.8%;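 also: 0% = vehicle wells and 100% = reference activator wells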
GAA850 FXN act – FXN promoter activators, primary screen, cell-based, luciferase luminescence, HEK293 lucGAA850. HEK293 lucGAA850 FXN promoter luciferase reporter, 24 h; percent of 10 µM SAHA response. activation, % at 6 µM. 360,000 tested, 0.56% active. AID 540364, 2011;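 active = activation above the average of all compounds screened plus 3 SD, cutoff fixed separately per campaign, cut at about 7.5% in these data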;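 also: 0% = DMSO wells and 100% = 10 µM SAHA wells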
KLK7 zymogen act – proKLK7 zymogen activators, primary screen, biochemical, fluorescence intensity. 370,000 tested, 0.9% active. Kallikrein-7 (Homo sapiens), P49862. activation, % at 7 µM. purified proKLK7, EDANS-DABCYL substrate fluorescence; 100% is mature enzyme control, 0% vehicle;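 active = activation above the mean of all tested compounds plus 3 SD, computed per campaign excluding outliers beyond control limits, cut at about 13% in these data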
Target sequence (P49862 whole entry, looked up): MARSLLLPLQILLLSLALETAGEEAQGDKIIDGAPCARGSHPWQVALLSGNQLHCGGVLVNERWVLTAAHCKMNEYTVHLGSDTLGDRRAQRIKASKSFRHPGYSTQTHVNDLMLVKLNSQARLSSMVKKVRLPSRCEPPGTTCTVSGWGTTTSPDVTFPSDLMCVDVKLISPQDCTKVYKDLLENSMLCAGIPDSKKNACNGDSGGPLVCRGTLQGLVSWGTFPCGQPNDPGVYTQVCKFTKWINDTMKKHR
FAS-TE inh – FAS thioesterase domain inhibitors, primary screen, biochemical, fluorescence intensity, uHTS. recombinant FAS-TE, OMFH fluorogenic substrate, fluorescence endpoint. inhibition, % at 15 µM. 360,000 tested, 0.67% active. AID 602261, 2012;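 active = compounds whose normalised, plate-corrected inhibition of enzyme fluorescence in the single-dose primary screen is 50% or more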;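 also: 0% = DMSO with enzyme and 100% = substrate without enzyme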
SMARCA2 conf – SMARCA2 (BRM) function activators, confirmation, cell-based, luminescence, triplicate; shares compounds with SMARCA2 act; activation, % at 9.1 µM; MG213 cells, MMTV-luciferase with dexamethasone, overnight; MG213 cells expressing E1A, Rb sequestered; DMSO wells 0%, reference activator 100%; 3,500 tested, 30% active;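 active = activation above its plate's cutoff, the mean activation of tested wells plus 3 SD, cut at about 7.9% in these data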
GAL4-VP16 Luc – GAL4-VP16 luciferase reporter activation, counter-screen for SMARCA2 (BRM) activator project, cell-based, pG5luc, luminescence, high throughput | shares compounds with SMARCA2 act | HEK293 GAL4-VP16 pG5luc reporter; scaled: DMSO wells 0%, SAHA wells 100% | activation, % at 9.1 µM | 3,500 tested, 41% active | AID 686939, 2013;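 active = activation above the solvent-only control well mean plus 3 SD, averaged across control plates, cut at about 5.2% in these data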
* = called active by the depositor; · = no result shown. Rows were chosen to be rich in hits. Some 2.9% of all compounds tested hit in one or more screens of this group.

SMILES | SMARCA2 act | GAA850 FXN act | KLK7 zymogen act | FAS-TE inh | SMARCA2 conf | GAL4-VP16 Luc
COCCn1c(/C=C/c2ccccc2)nc2ccccc21 | 9.2* | 2 | 8 | 3 | 7 | 13*
COc1ccc(NC(=O)c2ccc([N+](=O)[O-])o2)cc1 | 12* | 7 | 0 | 2 | 29* | 3
CCCCc1ccc(NC(=O)N[C@@H](CC(C)C)C(=O)O)cc1 | 3 | 1 | 0 | -8 | · | ·
CCC(C)NC(=O)C1(N2C(=O)c3ccccc3C2=O)CCCC1 (centres undefined) | 8.8* | -2 | -1 | 0 | 1 | 0
C[C@H](CO)N1C[C@H](C)[C@@H](CN(C)C(=O)NC2CCCCC2)Oc2ncc(Br)cc2C1=O | -2 | 1 | 0 | -5 | · | ·
NNC(=S)Nc1ccccc1Cl | -1 | -5 | -1 | -4 | · | ·
N#C/C(=C/c1ccc(N2CCCCCC2)o1)c1ccc(F)cc1 | · | 3 | · | -6 | · | ·
N#C/C(=C/c1ccc(N2CCOCC2)o1)c1nc2ccccc2[nH]1 | 9.7* | 2 | -4 | -225 | 16* | 17*
N=c1oc2cc(O)ccc2cc1C(=O)Nc1ccc(F)cc1 | 11* | 3 | 7 | -2 | 4 | 6.7*
O=C(C[C@@H]1CC[C@@H]2[C@H](COC[C@H](O)CN2S(=O)(=O)c2ccccc2)O1)Nc1ccccc1 | -4 | · | 0 | · | · | ·
Cc1ccc(-n2c(C)cc(-c3csc(N)n3)c2C)cc1 | 12* | 0 | -1 | -116 | -10 | -1
CCOC(=O)c1nnn2c1nc(N1CCOCC1)c1ccccc12 | -1 | -2 | 0 | -3 | · | ·
O=C(NCCCNCc1ccccc1)c1ccncc1 | 0 | 4 | 0 | -4 | · | ·
CC(C)c1ccc(/C=C2\SC(N3CCCC3)=NC2=O)cc1 | 8.3* | 1 | 0 | 0 | 1 | -1
C=CCN1C(=O)/C(=C/c2ccc(O)c(OC)c2)S/C1=N/c1nccs1 | 11* | 5 | -1 | 6 | 2 | 1
COc1ccc(-c2csc(C(O)c3ccc(F)cc3)n2)cn1 (centres undefined) | 8.1* | 1 | 0 | 4 | 2 | 2
COc1ccc(-c2ccc(SCc3ccccn3)nn2)cc1OC | 0 | 5 | 0 | -2 | · | ·
O=C(c1ccc(S(=O)(=O)N2CCCC2)cc1)N(Cc1ccco1)C1CCS(=O)(=O)C1 (centres undefined) | 1 | 1 | 0 | -7 | · | ·
Cc1cc(-n2nc(C)cc2C)nc(N)n1 | 0 | 2 | 0 | -5 | · | ·
COc1cccc(-c2cnc(C(O)c3ccccc3)[nH]2)c1 (centres undefined) | 9.2* | -2 | 0 | -10 | -2 | 8.7*
O=C(NC(=S)Nc1ccccc1O)c1ccc(-c2ccc(Cl)cc2)o1 | 2 | 1 | 0 | 12 | · | ·
COc1ccc(C(=O)Nc2cccc(C)c2)cc1 | 9.6* | 3 | 0 | -2 | 13* | 8.4*
CSc1ccc(/C=C/C(=O)OCC(=O)NC2CCCCCC2)cc1 | -6 | 3 | -13 | 8 | · | ·
Cc1cc(-c2ccccc2)nc(N(C)C)c1S(C)(=O)=O | 1 | 2 | 0 | 5 | · | ·
Cc1c(NC(=O)C2CCCN2C(=O)c2cccs2)c(=O)n(-c2ccccc2)n1C (centres undefined) | -4 | 2 | -1 | -4 | · | ·
SMILES | SMARCA2 act | GAA850 FXN act | KLK7 zymogen act | FAS-TE inh | SMARCA2 conf | GAL4-VP16 Luc
CC(=O)Nc1ccc(NC(=O)CCC(=O)NCCO)cc1 | · | -1 | · | -9 | · | ·
O=C(Nc1ccc([N+](=O)[O-])cn1)c1cc(-c2cccc(Br)c2)nc2ccccc12 | -1 | 0 | 0 | 34 | · | ·
COc1cccc(C2CC(c3ccc(C)cc3)=NN2C(=O)c2ccccc2F)c1OC (centres undefined) | -3 | 2 | -1 | 19 | · | ·
N#Cc1ccsc1NC(=O)CSc1nnc(-c2ccccc2)o1 | 19* | 3 | -1 | -5 | 1 | 1
Fc1ccc(N/N=C/c2cccnc2)c(F)c1 | 8.4* | 2 | 1 | 2 | 1 | 1
COc1ccc(C(=O)NCCCN2CCCC2=O)cc1 | 8.0* | 0 | 0 | -8 | -1 | 0
CCCCc1ccc(NC(=O)COCC)cc1 | 8.1* | 1 | 1 | 2 | 3 | 5
O=C(NCCOc1ccccc1Cl)c1ncn[nH]1 | -3 | 0 | 0 | -10 | · | ·
O=C(CSc1nnc(-c2ccccn2)o1)Nc1ccccc1Cl | 8.0* | 5 | -1 | 1 | 13* | 12*
COc1ccc(C2=Nc3ccccc3N(C(=O)c3ccncc3)C2C(=O)NC(C)(C)C)cc1 (centres undefined) | 16* | · | 1 | · | -2 | 1
Cc1ccc(C2C3CN(C(C)C)CC=C3C(C#N)=C(N)C2(C#N)C#N)cc1 (centres undefined) | 0 | 0 | 12 | -28 | · | ·
COc1ccc(-c2cc(-c3ccccc3O)[nH]n2)cc1OC | 13* | 7 | 0 | 7 | 18* | 14*
COc1cc(NC(=O)CSc2cc(C)c3cc(C)cc(C)c3n2)c(C(=O)O)cc1OC | 8.4* | 0 | 1 | 3 | 2 | -1
O=C(NCc1ccc(F)cc1)c1c2c(nc3ccccc13)CCC2 | 9.4* | 0 | 0 | 4 | 3 | 2
Cc1nc2cc(NC(=O)Nc3ccccc3Cl)ccc2n1C | 7 | 2 | 0 | -4 | · | ·
COc1ccc(Nc2nc(C)c(-c3ccccc3)s2)cc1 | 11* | 5 | 0 | 18 | 4 | 5.9*
Oc1ccc(Cl)cc1CNc1ccc(Br)cn1 | 9.9* | 1 | 0 | 21 | 11* | 10*
Cc1cc(C(=O)OC(C)C(=O)NC2CCCCC2)c(C)o1 (centres undefined) | -1 | -1 | 0 | -3 | · | ·
COc1ccc(-n2c(C)c(C)c3c(NCCCO)ncnc32)cc1 | 11* | 1 | -1 | -4 | 0 | 5.4*
CSCCC(NC(=O)c1ccco1)C(=O)N1CCN(Cc2ccccc2)CC1 (centres undefined) | 0 | 0 | 0 | -4 | · | ·
Cc1cccc(Nc2nnc(SCC(=O)c3c(N)n(C4CC4)c(=O)[nH]c3=O)s2)c1 | -3 | 2 | -1 | -4 | · | ·
C=COC(=O)CSc1nc(-c2cccs2)ccc1C#N | 8.3* | 1 | 9 | -3 | 6 | 9.3*
CCc1ccccc1-n1ncc(C(=O)Nc2ccc(OC)cc2)c1C | 8.0* | 3 | 0 | 5 | 5 | 12*
NCC[C@H](O)C(=O)N[C@@H]1C[C@H](N)[C@@H](O[C@H]2O[C@H](CN)[C@@H](O)[C@H](O)[C@H]2O)[C@H](O)[C@H]1O[C@H]1O[C@H](CO)[C@@H](O)[C@H](N)[C@H]1O | 4 | -1 | 0 | -1 | · | ·
CNC[C@@H]1Oc2cc(Br)ccc2S(=O)(=O)N([C@@H](C)CO)C[C@H]1C | -3 | -2 | -1 | -1 | · | ·
